TDP-43 tox inh = rescues yeast from TDP-43 toxicity; yeast TDP-43 toxicity rescue, BacTiter-Glo growth, 24 h; Potency, µM (titrated, usually from 46.1 µM), most hits filed as activators; 45,000 tested, 0.45% active; AID 1347073; active means well fitted activation curve with a large enough effect; further: nearly all actives have a fitted effect of over 55% in size
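TDP-43-expressing yeast, pregrown in raffinose, seeded at OD600 0.02 in galactose medium with compound for 24 hr at 30 deg C. Growth read by BacTiter-Glo luminescence, so rescue of toxicity appears as activation.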
Large screens that a line does not name were inactive. The entries come from a sample that favours hits as a whole.

O=C(O)c1cc(-c2ccc(/C=N/NC(=S)Nc3ccccc3)o2)ccc1Cl	none
Cc1ccc(NC(=O)CN2C(=O)C(c3ccc(C)cc3)=NC23CCCCCC3)cc1	none
COc1cc(OC)cc(C(=O)N2CCC(N3CCN(c4ccccc4OC)CC3)CC2)c1	none
O=C(Nc1ccc(F)c(Cl)c1)N1CCN(C(=O)c2nsc3ccccc23)CC1	none
Cc1cc(Cl)ccc1OCC(=O)N(Cc1sccc1C)C1CCS(=O)(=O)C1 (stereo not given)	none
Cc1ccc(C)c(Cn2c(=O)n(CCCC(=O)NCc3ccc4c(c3)OCO4)c(=O)c3sccc32)c1	none
Cc1nc2ccc(NC(=O)c3ccc(=O)[nH]c3)cc2s1	none
Cc1cccc(OCC(=O)N(Cc2cccc(Cl)c2)Cc2ccco2)c1C	none
COc1cccc(CC(=O)N2CCN(c3ccccc3[N+](=O)[O-])CC2)c1	none
CCOc1ccc(NC(=O)C2=C(C)C(=O)OC23CCC(C)CC3)cc1 (stereo not given)	TDP-43 tox inh 13µM
COC(=O)c1c(C)nn(-c2ccc(F)cc2)c1-n1cccc1	none
Cc1ccc(Cn2ccnc2SCC(=O)Nc2ccc3c(c2)OCO3)cc1	none
Cc1ccccc1Nc1nnc(SCC(=O)NCc2cccs2)s1	none
CCCSc1ncc(Cl)c(C(=O)Nc2c(C(=O)Nc3ccc(C)cc3)oc3ccccc23)n1	none
COc1cc(Cl)c(NC(=O)CN2C(=O)c3cccnc3Sc3ccccc32)c(OC)c1	none
CC(C)(C)C(=O)Cn1c(=O)n(CCCCCC(=O)NCc2ccc3c(c2)OCO3)c(=O)c2sccc21	none
CCc1ccc(CNc2ncc(-c3cccc(OC)c3)n2C)cc1	none
COc1ccccc1OCCn1c(COc2cc(C)ccc2C)nc2ccccc21	none
Cn1cc(-c2ccc(C(=O)NCc3cccc(Cl)c3)c3occc23)cn1	none
CCOc1ccc(NS(=O)(=O)c2cccc(C(=O)NCC3(N(C)C)CCCCC3)c2)cc1	none
O=C(Nc1ccc2ccccc2c1)c1ccccc1O	none
CN(Cc1ccccc1)c1oc(-c2ccco2)nc1C#N	TDP-43 tox inh 14µM
COc1cccc(NC(=O)COC(=O)CCSc2ccccc2)c1	none
COc1ccc(-c2csc(NCc3ccco3)n2)cc1C	TDP-43 tox inh 18µM
CC(C)c1ccc(/C=C/C(=O)O)cc1	TDP-43 tox inh 6.3µM
COc1ccc(Cl)cc1NC(=S)Nc1ccc(Cl)cn1	none
Cn1nnnc1N=N/C(=N/Nc1ccccc1)c1ccccc1	TDP-43 tox inh 6.3µM
COc1ccc(C(=O)NC(=S)NNC(=O)c2c(-c3ccccc3)noc2C)cc1OC	TDP-43 tox inh 13µM
COc1ccc(-c2csc3ncnc(N4CCN(CCO)CC4)c23)cc1	none
CC(C)CCNC(=O)CN(Cc1ccco1)C(=O)CCC(=O)Nc1nccs1	none
COc1ccccc1OCc1nnc(-c2ccccc2)o1	none
Cc1c(OCC(N)=O)ccc2c(-c3ccccc3)cc(=O)oc12	none
Cc1cccc(Nc2nnc(SCC(=O)Nc3ccccc3[N+](=O)[O-])s2)c1C	TDP-43 tox inh 18µM
Cc1onc(-c2ccccc2)c1C(=O)NC(=S)NNC(=O)c1ccco1	none
O=S(=O)(c1cccc(-c2nnc(SCc3ccc(Cl)cc3)o2)c1)N1CCCCC1	none
Cc1ccc(NC(=O)[C@@H]2CCCN2S(=O)(=O)c2ccccc2F)cc1	none
O=C(/C(=C\c1ccccc1)c1nc2ccccc2[nH]1)c1ccc(Cl)cc1	none
CCOc1ccc(CNC(=O)C2CCN(c3nnc(-n4c(C)ccc4C)s3)CC2)cc1	none
COc1ccc(CC(=O)Nc2nc(-c3ccc(OC)c(OC)c3)cs2)cc1OC	none
CC(C)(C)c1ccc(OCC(=O)NNC(=S)NC(=O)c2ccccc2[N+](=O)[O-])c(Br)c1	TDP-43 tox inh 11µM
Cc1cc(NC(=O)CSc2nc3ccccc3cc2C#N)no1	none
COc1ccccc1/C=N/NC(=O)c1c(-c2ccccc2)noc1C	none
O=C(NNC(=S)NC(=O)c1cccc([N+](=O)[O-])c1)c1ccc(Br)cc1	none
COC(=O)CSc1nc(C)cc(C)c1C#N	none
COc1ccc(-c2csc(NC(=S)NC(=O)c3cccs3)n2)cc1OC	none
O=S(=O)(NCc1ccco1)c1ccc(Cl)cc1Cl	none
CCc1ccc(OCC(=O)N(Cc2ccco2)Cc2ccccc2Cl)cc1	none
COc1ccccc1N1CCN(C(=O)c2ccc(NS(=O)(=O)c3ccc(C)cc3)cc2)CC1	none
CC1=C(C(=O)NC(C)CCc2ccccc2)C2(CCC(C)CC2)OC1=O (stereo not given)	none
CCC(C)C(=O)Nc1nc2ccc(OC)cc2s1 (stereo not given)	TDP-43 tox inh 11µM
COc1cc(OC)cc(C(=O)N[C@H](C(=O)Nc2nc(-c3ccc(F)c(F)c3)cs2)C(C)C)c1	none
Clc1ccccc1-c1cnc2sc(NCc3ccc4c(c3)OCO4)nn12	TDP-43 tox inh 5µM
COc1ccc(N2CCOCC2)c(NC(=O)c2ccc(Br)o2)c1	TDP-43 tox inh 16µM
COc1cc(NC(=NS(=O)(=O)c2ccccc2)c2ccccc2)ncn1	none
CCCCSc1nc(C)c(C(C)=O)cc1C#N	TDP-43 tox inh 6.3µM
COC(=O)c1c(NC(=O)CSc2ncnc3ccccc23)sc(C)c1C	none
COc1ccc(C)cc1NC(=O)c1cc2c(s1)-c1ccccc1SC2	none
COc1ccc(N2CCN(C(=S)NC(=O)c3cccs3)CC2)c([N+](=O)[O-])c1	TDP-43 tox inh 28µM
Cc1nn(CCCC(=O)NCc2ccccc2)c(=O)c2c1sc1ccccc12	none
CCC1CCCCN1C(=O)Cn1c(=O)n(CCCCCC(=O)NCc2ccccc2Cl)c(=O)c2sccc21 (stereo not given)	none
COc1ccc(CCC(=O)NCc2nc3cccnc3n2Cc2ccc(C)cc2)cc1	none
Cc1ccc(OCC(=O)N(Cc2ccco2)c2ccccn2)cc1	none
N#Cc1nc(-c2ccc(OCc3ccccc3)cc2)oc1NCc1ccco1	none
CC1CN(c2oc(-c3ccco3)nc2C#N)CC(C)O1 (stereo not given)	none
Cc1cc(C)c2c(n1)nn1c(C)c(CCC(=O)Nc3ccc(C)c(Cl)c3)c(C)nc21	none
COc1cccc(CNC(=O)c2oc3ccc4c(c3c2C)C(=O)CC(C)(C)O4)c1OC	none
O=C(Nc1ccccc1Cl)C1C2CCCCC21 (stereo not given)	none
Cc1ccc(C)c(CN2C(=O)c3ccccc3S(=O)(=O)c3ccc(C(=O)N(C)C4CCCCC4)cc32)c1	none
CNC(CC(=O)c1ccc([N+](=O)[O-])cc1)C(Cl)(Cl)Cl (stereo not given)	none
CCCNC(=O)C1(C)CCCN(C(=O)c2cccc(OC(F)(F)F)c2)C1 (stereo not given)	none
Cc1cccc(NC(=O)CSc2nnc(NC(=O)C3CC3)s2)c1C	none
O=C(NC1CCCCC1)C(c1ccncc1)N(C(=O)c1ccco1)c1ccc(F)cc1 (stereo not given)	none
O=S(=O)(NCc1ccco1)c1ccc2ccccc2c1	TDP-43 tox inh 11µM
COC(=O)c1c(-c2cccs2)csc1NC(=O)COc1ccc(C(C)C)cc1	none
COc1ccc(Cl)cc1NC(=S)NCCSc1ccc(C)cc1	TDP-43 tox inh 13µM
N#C/C(=C\c1cccc(Br)c1)C(=O)N1CCCCC1	TDP-43 tox inh 13µM
NC(=O)Cn1c(=O)n(CCCCCC(=O)NCc2ccccc2Cl)c(=O)c2sccc21	none
CC(C)C(NC(=O)c1ccccc1)C(=O)N1CCCCCC1 (stereo not given)	none
Cc1cc(F)ccc1Nc1nc2ccc(Cl)cc2n2cnnc12	none

From PubChem BioAssay
